Source: PubChem BioAssay AID463190 (Sanford-Burnham Center for Chemical Genomics, 2010)
Out of some 330,000 compounds screened, about 7,300 (2.2%) were called active. Shown is part of a subset that was picked to be rich in actives. Values without a mark were called inactive.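 Rule for the calls: active = inhibition of at least 40%; inactive = the rest.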

assay: growth inhibition of tim10-1 ts yeast – luminescence, uHTS, primary screen (AID 463190);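 note: mutant grown at 25 °C; 0% = DMSO wells with yeast and 100% = wells holding no yeast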; settings: S. cerevisiae tim10-1 ts strain growth, BacTiter-Glo, 24 h; at 20 µM; active compounds read high

Compound	inhibition
Cc1ccc(C)c(N2CCN(C(=O)CCc3nc(-c4cccc(C(F)(F)F)c4)no3)CC2)c1	17.8%
Cc1ccc(-c2csc(-c3cc(C)on3)n2)cc1	11.2%
CCN(CC)c1ccc(C2C3CCCCC3(O)CCN2CC(=O)Nc2ccccc2)cc1 (stereo unspecified)	-17.2%
COc1cc(Cl)c(C)cc1NC(=O)[C@@H]1CCCN1C(=O)c1cccs1	31.3%
CCOC(=O)C1(S(=O)(=O)c2ccccc2)CCN(Cc2ccccc2)CC1	41.1% (active)
Cc1nc2ccc(C(=O)N3CCSCC3)cc2s1	4.92%
COc1ccc(Cn2c(=O)cc(C)[nH]c2=S)cc1	-11.8%
COc1ccc(CCNc2cc(C)nc3c(-c4ccc(Cl)cc4)c(C)nn23)cc1OC	43.9% (active)
COc1ccc(N2CCN(c3ccc([N+](=O)[O-])cc3Cl)CC2)cc1	-1.93%
CN[C@H](C(=O)NC[C@H]1O[C@@H](n2cnc3c(N)ncnc32)[C@H](O)[C@@H]1O)[C@@H](C)OCc1ccccc1	0.16%
COC(=O)c1c(C(=O)OC)c(-c2cccc(C)c2)n2c1CS(=O)C2 (stereo unspecified)	10.8%
Cc1ccc(C)c(N2CCN(S(=O)(=O)c3c(C)[nH]c(C)c3C(=O)N3CCCC3)CC2)c1	-8.05%
CN(Cc1c(F)cccc1Cl)C(=O)CNC(=O)c1ccc2c(c1)OCO2	7.42%
c1ccc(-c2nnc3n2NC(c2ccc4c(c2)OCO4)S3)cc1 (stereo unspecified)	51.2% (active)
O=C(CSc1nnc(CN2CCCC2)n1-c1ccc(F)cc1)c1ccc2c(c1)OCO2	14.8%
CC(c1ccco1)N(C(=O)Nc1ccccc1)C1CCCCC1 (stereo unspecified)	48.1% (active)
CCCCC(=O)Nc1nc(C)c(-c2csc(Nc3ccc(Cl)cc3)n2)s1	42.5% (active)
Cc1cccc(OCC(=O)Nc2ccc(NC(=O)c3ccco3)c(C)c2)c1	1.89%
COc1cc2sc(C)nc2cc1C	13.3%
CCn1nc(C(=O)NNS(=O)(=O)c2cc(/C=C/C(=O)O)cc(OC)c2OC)c2ccccc2c1=O	-3.64%
FC(F)(F)c1cccc(-c2cc3ccccc3nc2N2CCCC2)c1	-16.8%
Cc1cc(C)c(NC(=O)c2oc3ccccc3c2COc2ccccc2)c(C)c1	17%
CCc1nccn1S(=O)(=O)c1cccc([N+](=O)[O-])c1	-8.99%
O=[N+]([O-])c1ccc(S(=O)(=O)Nc2cccc(-c3ccc(N4CCCC4)nn3)c2)cc1	11.6%

Compound	inhibition
Cn1ncc(Br)c1C(=O)NCc1cccs1	1.74%
C/C(=N\NC(=O)CNc1cccc2ccccc12)c1ccc(Br)s1	41.9% (active)
COc1ccc(CNC(=O)COC(=O)/C=C/c2ccc(S(=O)(=O)N3CCOCC3)cc2)cc1	20%
COc1ccc(CCNC(=O)COC(=O)c2ccc[nH]c2=O)cc1	7.85%
CCOC(=O)COn1c(=O)c(-c2ccc(OCC)cc2)[n+]([O-])c2ccccc21	31.6%
Cn1cnc(S(=O)(=O)Nc2ccc3c(c2)OCCO3)c1	-19.7%
O=C1c2ccccc2C(=O)c2c1cccc2N1CCN(C/C=C/c2ccccc2)CC1	23.3%
CCC1CCCCN1S(=O)(=O)Cc1ccccc1Cl (stereo unspecified)	25.3%
CN1CCN(C(=O)CCc2ncc(C(F)(F)F)cc2Cl)CC1	-4.04%
Cc1nonc1OCCn1nnnc1N	4.98%
Cc1sc2nc(CC(N)=O)[nH]c(=O)c2c1-c1ccccc1	6.26%
CC(C)(C)c1ccc(C(=O)NCc2ccco2)cc1	15.4%
O=C(Nc1ccccc1F)c1ccc(S(=O)(=O)N2CCCCCC2)cc1	18.9%
CNS(=O)(=O)c1cccc(C(=O)OCCCC(=O)c2ccccc2)c1	3.9%
S=C(NCc1ccco1)NCc1ccccc1Cl	28.9%
N#Cc1ccccc1Sc1ccccc1C(=O)OCC(=O)NC1CCCCC1	1.29%
Cc1ccc(C(=O)C(C)OC(=O)Cc2n[nH]c(=O)c3ccccc23)cc1C (stereo unspecified)	-2.29%
COc1ccccc1C(=O)NCCn1cc(SCC(=O)NCc2ccco2)c2ccccc21	29.1%
CCCCC(O)(CCCC)C(=O)NN(C(=O)CCl)c1ccccc1	49.5% (active)
O=C(NC(Nc1nc2ccc([N+](=O)[O-])cc2s1)(C(F)(F)F)C(F)(F)F)c1ccccc1	85.4% (active)
CC(C)(Oc1ccc(C2CC2(Cl)Cl)cc1)C(=O)O (stereo unspecified)	9.95%
COC(=O)c1c(C)[nH]c(C(=O)/C=C/c2ccc(Cl)cc2)c1C	5.77%
Cc1ccc(OS(=O)Nc2cccc3nccnc23)cc1 (stereo unspecified)	54.6% (active)
Cc1ccccc1OCC(=O)Nc1ccc(N2CCN(C(=O)C(C)C)CC2)c(Cl)c1	63.3% (active)

Compound	inhibition
O=C(Nc1nc(-c2ccco2)c(-c2ccco2)s1)c1ccco1	59.7% (active)
S=C(Nc1cccc(Cl)c1)Nc1ccc2c(c1)OCCO2	32.9%
CC(C)CC(=O)NC(=S)Nc1ccc(F)cc1F	49.5% (active)
COC(C[C@@H]1O[C@@H]1C(=O)[C@H](C)OCc1ccccc1)OC	-17.2%
NC(=O)c1ccsc1NC(=O)c1ccco1	-3.6%
COc1ccc(OC)c(/C(C)=N\NC(=O)c2cc3cc(Cl)ccc3n2C)c1	14.6%
NC(=O)C1=C[C@@H](c2ccc3c(c2)OCO3)C[C@@H](OCCCCO)O1	-9.86%
CCOc1ccc2ccccc2c1/C=N/NC(=O)c1c(C)cc(C)[nH]c1=O	2.15%
CC1CCN(S(=O)(=O)c2ccc3c(ccn3CC(=O)O)c2)CC1	6.77%
O=C(COc1ccc(Cl)cc1)NC(=S)Nc1ccccc1N1CCOCC1	4.3%
ONC(=Nc1ccc(Cl)cc1)c1ccccc1Cl	42.6% (active)
Cc1ccc([N+](=O)[O-])cc1S(=O)(=O)N1CCCN(C)CC1	-9.68%
CCOc1ccccc1Oc1cn[nH]c1-c1ccc(OC)cc1O	-13%
CN(C)c1ccc(/C=C/C(=O)c2ccc(O)cc2)cc1[N+](=O)[O-]	15.8%
COc1ccc(Nc2nc(N)nc(CSC(=S)N3CCC(C)CC3)n2)cc1	46.2% (active)
Cc1cccn2c(=O)c3cc(C(=O)NC4CCCCC4)sc3nc12	19.7%
Cc1oc2cc([N+](=O)[O-])c(O)c([N+](=O)[O-])c2c1C(=O)c1ccc(Br)cc1	25%
CCC(C(=O)NC1CCCC1)N(C(=O)Cn1nnc(-c2ccc(C)o2)n1)c1ccc(OC)c(OC)c1 (stereo unspecified)	18.2%
O=C(CSc1nccn1-c1cccc(F)c1)NC1CCCC1	-5.65%
Cc1cccc(OCC(=O)NCCNC(=O)c2cccnc2)c1	-27.3%
O=S(=O)(NC1CCCCC1N1CCN(c2ccccc2F)CC1)c1ccccc1 (stereo unspecified)	21.7%
CCCC1OC23CCCCC2C(C#N)(C#N)C1(C#N)C(=N)O3 (stereo unspecified)	13%
OC(CNCC1CCCO1)Cn1c2ccc(Br)cc2c2cc(Br)ccc21 (stereo unspecified)	45.7% (active)
CCCN=C1N(C)C[C@@H]2[C@@H]3C(=O)N(Cc4ccccc4)C(=O)[C@@H]3[C@](C)(C(=O)OC)N12	0.857%

Compound	inhibition
C/C(=N/NC(=O)c1cc(Cl)ccc1O)C12CC3CC(CC(C3)C1)C2	50.7% (active)
O=C(/C=C/c1ccc(Cl)cc1Cl)c1cccnc1	25%
Nc1nc(-c2ccccc2)cc(-c2ccccc2)n1	41.6% (active)
COC(=O)c1ccccc1NC(=O)Cc1ccccc1OC	10.2%
COC(=O)N/N=C/c1ccc(/C=N/NC(=O)OC)cc1	7.21%
COC(=O)c1ccc(/C=C2/C(=O)Oc3ccccc32)cc1	39.9%
CC(Oc1cccc(NC(=O)c2cccs2)c1)C(=O)c1ccccc1 (stereo unspecified)	27.6%
CCOC(=O)c1ccc(N2C(=O)CC(N3CCN(C(=O)c4ccccc4)CC3)C2=O)cc1 (stereo unspecified)	20%
COc1ccc(C(=O)Nc2ccc(-n3nncc3C(C)(C)C)cc2)cc1	44% (active)
O=[N+]([O-])c1cccc(/C=N/Nc2ncc(Br)cn2)c1	-23.5%
CCOc1ccc(NS(=O)(=O)c2cc(C)c(C)cc2C)cc1	1.28%
CCC(=O)c1cn(CCOc2ccccc2OC)c2ccccc12	4.25%
O=C1CSC(=S)N1c1ccc(O)cc1	-38.8%
C[C@H](NC(=O)OC(C)(C)C)c1nnc(SCC(=O)Nc2ccc(Br)cc2)o1	20.6%
CCOc1cc(C(=O)Nc2ncccn2)cc(OCC)c1OCC	8.23%
Cn1c(SCC(=O)Nc2ccc(N3CCOCC3)cc2)nnc1C(F)(F)F	-4.28%
CC(Nc1ccccc1)c1cccnc1 (stereo unspecified)	-3.38%
Cn1c(=O)[nH]c(=O)c2c1nc(N1CCN(C(c3ccccc3)c3ccccc3)CC1)n2CCO	10.4%
O=C1C=CC(=O)N1c1ccc(N2CCCCC2)cc1	93% (active)
Cc1ccc(S(=O)(=O)N(C)C)cc1NC(=O)c1ccc(-n2cncn2)c([N+](=O)[O-])c1	-0.831%
CN(NC(=O)c1ccccc1F)c1nc(C(F)(F)F)nc2ccccc12	6.21%
COc1ccc(C(C(=O)NC2CCCCC2)N(C(=O)Cc2c[nH]c3ccccc23)c2ccccc2)cc1OC (stereo unspecified)	13.4%
O=C(CNC(=O)c1cccs1)N/N=C/c1cccc(Br)c1	22%
CC(=O)O[C@H]1c2ccccc2-c2ccccc2[C@@H]1OC(C)=O	4.4%
